The results in this text go back to PubChem BioAssay (Tox21).

A short description of experiment [1]: qHTS assay to identify small molecule antagonists of the constitutive androstane receptor (CAR) signaling pathway - cell viability counter screen (AID 1224837). Also: nearly all actives have a fitted effect of over 45% in size. A digest of the protocol:
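Using CellTiter-Fluor, viability is scored in HepG2 cells stably carrying hCAR and a 2.2kb CYP2B6 reporter after 23 hr compound exposure across 15 concentrations, with CITCO present at 50 nM.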

The target of experiment [2] is Nuclear receptor subfamily 1 group I member 3 (Homo sapiens) (UniProt Q14994). The experiment is described as follows: qHTS assay to identify small molecule antagonists of the constitutive androstane receptor (CAR) signaling pathway (AID 1224838).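 Also: HepG2 cells stably expressing hCAR with CYP2B6 luciferase reporter stimulated by CITCO; nearly all actives have a fitted effect of over 40% in size.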 In short, it runs like this: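 Reporter luminescence was quantified after 24 h exposure of hCAR/CYP2B6-2.2kb double-stable HepG2 cells to compounds at 15 concentrations in the presence of 50 nM CITCO final.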

For experiment [3] the target is unchanged. The experiment is described as follows: qHTS assay to identify small molecule agonists of the constitutive androstane receptor (CAR) signaling pathway (AID 1224839). Also: nearly all actives have a fitted effect of over 15% in size. Also: potency is read from the fitted curve at half-maximal effect.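 As to activation: HepG2 cells stably carrying human CAR and a CYP2B6 luciferase reporter.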 A digest of the protocol:
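Cells were plated and incubated 4 hrs, then dosed with compounds at 15 concentrations. PK11195 was added to 0.75 uM final. After 24 hrs at 37 C, luciferase luminescence was measured.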

Experiment [4] in a line: qHTS assay to identify small molecule antagonists of the estrogen related receptor signaling pathway with the pleiotropic PPARgamma coactivator (PGC) from Tox21 10K library - cell viability counter screen (AID 1224840; active = well fitted cell-killing curve with a large enough effect in the repeat runs, not every such curve was filed as active; also: nearly all actives have a fitted effect of over 40% in size). In short, it runs like this:
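Here the PGC/ERR cells serve as a cytotoxicity control: they are exposed to compounds for 17.5 hours at 37 C, and live-cell signal is quantified using CellTiter-Fluor fluorescence.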

Experiment [5] in a line: qHTS assay to identify small molecule antagonists of the estrogen related receptor signaling pathway with the pleiotropic PPARgamma coactivator (PGC) from Tox21 10K library (AID 1224841; call rule not given here; also: actives are mostly falling curves and most rising ones were filed inactive; nearly all actives have a fitted effect of over 50% in size; also: potency is read from the fitted curve at half-maximal effect). In short, it runs like this:
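Each well held 2,000 PGC/ERR cells, pre-incubated six hours (37 C, 5% CO2). Test substances in DMSO were added by pin tool and left for 18 h at 37 C before luciferase detection by One-Glo.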

Experiment [6] is described as follows: qHTS assay to identify small molecule agonists of the estrogen related receptor signaling pathway with the pleiotropic PPARgamma coactivator (PGC) from Tox21 10K library (AID 1224842). Also: nearly all actives have a fitted effect of over 15% in size. In short, it runs like this: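 PGC/ERR reporter cell line, 2,000 cells per well, incubated 6 h at 37 C before 23 nL compound in DMSO was added. After 18 h at 37 C, One-Glo luminescence read following 30 min at room temperature.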

Experiment [7] concerns the target Thyrotropin receptor (Homo sapiens) (UniProt P16473). The experiment is described as follows: qHTS assay to identify small molecule agonists of the thyroid stimulating hormone receptor (TSHR) signaling pathway (AID 1224843; calls by dose curve; also: nearly all actives have a fitted effect of over 45% in size). In short, it runs like this:
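TSHR-HEK293 cells in agonist mode, 30 min room-temperature step, then cAMP measured by competitive HTRF (cAMP-d2 with anti-cAMP cryptate) after 1 h at room temperature. Tested at 15 concentrations in triplicate.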

The nature of experiment [8]: qHTS assay to identify small molecule agonists of the hypoxia (HIF-1) signaling pathway - cell viability counter screen (AID 1224844; calls by dose curve; also: nearly all actives have a fitted effect of over 50% in size). In short, it runs like this: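 Multiplexed with the HRE beta-lactamase assay, this viability read used CellTiter-Glo luminescence (30 min, RT) on HRE-bla ME-180 cells treated 17 hrs with compounds in 0.5% dialyzed FBS medium.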
A short description of experiment [9]: qHTS assay to identify small molecule agonists of H2AX (AID 1224845; active = well fitted activation curve with a large enough effect in the signal ratio in the repeat runs, not every such curve was filed as active; the % refers to the signal ratio). A digest of the protocol:
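Wild-type CHO-K1 cells, plated overnight, exposed 3hr at 37C to 15 concentrations (0.76% DMSO final). Lysed, then HTRF anti-pH2AX (S139) cryptate and anti-H2AX-d2 antibodies, 24 hr room temperature; 665/620 nm emission read.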

A short description of experiment [10]: qHTS assay to identify small molecule agonists of the hypoxia (HIF-1) signaling pathway (AID 1224846; active = well fitted activation curve with a large enough effect in the signal ratio in the repeat runs, not every such curve was filed as active; the % refers to the signal ratio). In short, it runs like this: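 Hypoxia-pathway activation was scored as increased beta-lactamase from an HRE-controlled reporter in ME-180 cells; plated at 2,000 cells per well with 0.5% dialyzed FBS, they were exposed 17 hrs to compounds and then given CCF4-AM.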

A short description of experiment [11]: qHTS assay to identify small molecule agonists of H2AX - cell viability counter screen (AID 1224847; calls by dose curve; also: top concentration of the series differs between compounds; nearly all actives have a fitted effect of over 30% in size). In short, it runs like this:
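Cytotoxicity counter screen in wild-type CHO-K1 cells: a 3 hr compound treatment at 37C across 15 concentrations, followed by CellTiter-Glo luminescence to gauge viable cells.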

The nature of experiment [12]: qHTS assay to identify small molecule antagonists of the estrogen related receptor (ERR) signaling pathway from Tox21 library (AID 1224848). Also: nearly all actives have a fitted effect of over 50% in size. Also: potency is read from the fitted curve at half-maximal effect. In short, it runs like this:
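ERR reporter cell line (from NTP) seeded 2,000 cells/well, rested 6 h at 37 C/5% CO2, then pin-dosed with compounds in DMSO. After 18 h at 37 C, ONE-Glo added; luminescence read after 30 min at room temperature.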

Experiment [13] is described as follows: qHTS RealTime-Glo MT Cell Viability Assay in HepG2 cells - 24 hour (AID 1224867). Also: nearly all actives have a fitted effect of over 50% in size. In short, it runs like this:
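HepG2 cells (600/well) were dispensed with RealTime-Glo reagents, incubated 5 h at 37 °C, then treated with compounds in DMSO for up to 40 h. Nonlytic NanoLuc luminescence reflecting viable cells was read at each stated time point.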

A short description of experiment [14]: qHTS RealTime-Glo MT Cell Viability Assay in HEK293 cells - 32 hour (AID 1224868). Also: nearly all actives have a fitted effect of over 50% in size. Also: potency is read from the fitted curve at half-maximal effect. A digest of the protocol:
(§1)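 HEK293 cells seeded with NanoLuc/prosubstrate reagent, rested 5 h at 37 C, then dosed and kept at 37 C up to 40 h. Nonlytic real-time luminescence from viable cells read at 0, 8, 16, 24, 32 and 40 h.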

Experiment [15] is described as follows: A CellTox Green Cytotoxicity Assay to monitor cytotoxicity in HEK293 cells - 0 hour (AID 1224869). Also: nearly all actives have a fitted effect of over 50% in size. In short, it runs like this: (§2)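 Seeding of HEK293 cells together with cytotoxicity dye preceded a 5 h incubation at 37 C/5% CO2. Test compounds in DMSO were then added and fluorescence monitored across 40 h.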
The nature of experiment [16]: qHTS RealTime-Glo MT Cell Viability Assay in HepG2 cells - 40 hour (AID 1224870). Also: nearly all actives have a fitted effect of over 50% in size. In short, it runs like this:
(§3)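 HepG2 cells (600/well) mixed with RealTime-Glo MT reagent, settled 5 h at 37 C/5% CO2 before compound addition. Nonlytic NanoLuc luminescence from viable-cell prosubstrate reduction read repeatedly during 40 h treatment at 37 C.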

Experiment [17] is described as follows: A CellTox Green Cytotoxicity Assay to monitor cytotoxicity in HEK293 cells - 40 hour (AID 1224871). Also: nearly all actives have a fitted effect of over 45% in size. A digest of the protocol:
as §2

Experiment [18] is described as follows: qHTS RealTime-Glo MT Cell Viability Assay in HEK293 cells - 16 hour (AID 1224872). In short, it runs like this: as §1
A short description of experiment [19]: qHTS RealTime-Glo MT Cell Viability Assay in HepG2 cells - 8 hour (AID 1224873). Also: nearly all actives have a fitted effect of over 55% in size. A digest of the protocol: as §3
The nature of experiment [20]: qHTS assay to identify small molecule agonists of the estrogen related receptor (ERR) signaling pathway from Tox21 library (AID 1224849; calls by dose curve; also: nearly all actives have a fitted effect of over 15% in size). The following applies: ERR reporter cell line, ONE-Glo luciferase, 18 h. In short, it runs like this:
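Six hours post-seeding at 37 C/5% CO2, ERR cells receive DMSO-solubilised compounds; after 18 h at 37 C, ONE-Glo reagent is applied and luminescence recorded.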

Structures are written as SMILES. “And” between values parts separate entries of the source, which are not always exact repeats. Equal values may be shown once. Results filed as inconclusive are left out. The source holds several records for some structures; these can differ, active in one and inactive in another. The source made the active and inactive calls. Unless noted, calls follow the shape of the dose curve; as a rule, active = well fitted curve in the direction sought with a large enough effect in the repeat runs; inconclusive = weak or mixed curves; inactive = no such curve, though single readings can be large; an effect the other way counts as inactive or inconclusive.
% is scaled to controls: 0 for no effect and ±100 for the full control effect.

Sequence of Thyrotropin receptor (Homo sapiens) (P16473 whole entry, looked up): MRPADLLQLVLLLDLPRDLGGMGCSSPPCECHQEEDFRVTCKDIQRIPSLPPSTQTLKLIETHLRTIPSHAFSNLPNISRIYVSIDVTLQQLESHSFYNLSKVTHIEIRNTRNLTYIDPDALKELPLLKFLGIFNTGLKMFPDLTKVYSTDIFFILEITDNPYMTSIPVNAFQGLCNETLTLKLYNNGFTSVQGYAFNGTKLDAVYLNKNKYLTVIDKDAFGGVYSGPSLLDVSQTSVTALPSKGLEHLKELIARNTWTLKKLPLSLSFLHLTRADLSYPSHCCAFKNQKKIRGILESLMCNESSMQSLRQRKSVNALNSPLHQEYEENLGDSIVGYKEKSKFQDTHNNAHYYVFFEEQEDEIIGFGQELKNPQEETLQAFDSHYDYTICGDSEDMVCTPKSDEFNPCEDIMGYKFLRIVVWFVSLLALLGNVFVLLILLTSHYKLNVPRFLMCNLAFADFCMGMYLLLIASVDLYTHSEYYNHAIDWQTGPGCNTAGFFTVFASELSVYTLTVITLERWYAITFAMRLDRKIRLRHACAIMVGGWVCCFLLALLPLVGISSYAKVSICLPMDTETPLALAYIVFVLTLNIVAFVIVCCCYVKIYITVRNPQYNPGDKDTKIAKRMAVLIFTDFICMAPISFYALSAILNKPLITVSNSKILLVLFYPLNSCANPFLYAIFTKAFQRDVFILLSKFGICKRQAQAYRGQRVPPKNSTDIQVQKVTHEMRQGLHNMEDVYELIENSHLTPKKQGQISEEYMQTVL
Sequence of Nuclear receptor subfamily 1 group I member 3 (Homo sapiens) (Q14994 whole entry, looked up): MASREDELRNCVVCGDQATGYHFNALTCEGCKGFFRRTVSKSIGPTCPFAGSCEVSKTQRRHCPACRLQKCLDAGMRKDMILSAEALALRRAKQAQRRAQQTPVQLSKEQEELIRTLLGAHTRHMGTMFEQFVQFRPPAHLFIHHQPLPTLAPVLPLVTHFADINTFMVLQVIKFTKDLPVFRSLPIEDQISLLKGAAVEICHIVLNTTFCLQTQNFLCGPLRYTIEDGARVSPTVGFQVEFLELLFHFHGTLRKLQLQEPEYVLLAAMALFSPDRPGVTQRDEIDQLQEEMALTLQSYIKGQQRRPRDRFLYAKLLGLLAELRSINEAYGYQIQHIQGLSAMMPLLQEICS

Take `COCCl`: the Potency result in experiment [1], in experiment [2], in [3], in experiment [4], in experiment [5] and in experiment [7] was “inactive” each time. For the same molecule, the Potency result in experiment [8], in experiment [9], in experiment [11], in experiment [12], in experiment [14] and in experiment [15] was “inactive” throughout. In addition, the Potency entry in experiment [17] is “inactive”. Moreover, the call in [6], in experiment [10], in experiment [13], in [16] and in [18] was inactive.
As for `O=NN1CCCCCCC1`, the Potency result in experiment [1], in [2], in experiment [3], in experiment [4], in experiment [7] and in [8] was “inactive” each time. In addition, the Potency entry in experiment [9], in experiment [11], in experiment [14], in experiment [15] and in [17] was “inactive” each time. Moreover, the molecule was called inactive in experiment [10], in experiment [13], in experiment [16] and in experiment [18].
Turning to `O=C(NC(=O)c1c(F)cccc1F)Nc1cc(Cl)c(OC(F)(F)C(F)C(F)(F)F)cc1Cl` (configuration not stated), the Potency entry in experiment [1], in experiment [2], in [3], in experiment [4], in experiment [5] and in experiment [7] was “inactive” in each case. For the same molecule, the Potency entry in experiment [8], in experiment [15] and in experiment [17] was “inactive” in each case. Moreover, the result in [6], in [10], in [13], in experiment [18] and in experiment [19] was inactive. Moreover, the Potency in [14] was 12.3 µM (active) and inactive.
As for `CCN(CC)CCO`, the Potency entry in experiment [1], in [2], in experiment [3], in [4], in [7] and in experiment [8] was “inactive” in each case. Moreover, the Potency result in experiment [9], in experiment [11], in experiment [14], in [15] and in [17] was “inactive” throughout. Besides, the outcome in experiment [10], in experiment [13], in [16], in experiment [18] and in [19] was inactive.
Consider `CON(C)C(=O)Nc1ccc(Cl)c(Cl)c1`, for which the Potency entry in experiment [1], in experiment [2], in [4], in [5], in experiment [7] and in experiment [8] was “inactive” throughout. Besides, the Potency entry in experiment [9], in experiment [11], in [12], in experiment [15] and in experiment [17] was “inactive” in each case. Also, the Potency in experiment [3] is 61.4 µM (active) and 54.5 µM (active); in experiment [14], 43.6 µM (active). Moreover, the molecule was classed as inactive in experiment [6], in experiment [10], in [13], in experiment [16] and in experiment [18]. Moreover, the activity change, positive = activation in experiment [20] (at 92.4 µM (top of the series)) was -4.36% (inactive) and -0.559% (inactive).
Regarding `CCC(C)(CC)c1cc(NC(=O)c2c(OC)cccc2OC)on1`, the Potency result in experiment [1], in [2], in experiment [3], in experiment [4], in experiment [8] and in experiment [9] was “inactive” in each case. Also, the Potency entry in experiment [11], in [14], in experiment [15] and in experiment [17] was “inactive” in each case. The Potency in experiment [5] was 30.7 µM (active) and inactive; in experiment [12], 54.6 µM (active) and 46.7 µM (active). The molecule was called inactive in [6], in [10], in experiment [13], in experiment [16], in [18] and in experiment [19].
As to `CC(C)=C[C@@H]1[C@@H](C(=O)OCc2coc(Cc3ccccc3)c2)C1(C)C`, the Potency entry in experiment [1], in experiment [2], in [4], in experiment [7], in experiment [8] and in [9] was “inactive” throughout. Moreover, the Potency entry in [11], in experiment [14], in experiment [15] and in [17] was “inactive” throughout. Besides, the Potency in experiment [3] is 17.2 µM (active) and inactive. The result in experiment [10], in [13], in experiment [16] and in experiment [18] was inactive.
On to `Nc1ccccc1C(=O)O`, for which the Potency entry in experiment [1], in experiment [2], in experiment [3], in experiment [4], in experiment [5] and in [7] was “inactive” in each case. Besides, the Potency result in experiment [8], in [9], in [11], in experiment [12], in experiment [14] and in [15] was “inactive” in each case. Further, in [17], the Potency entry is “inactive”. Further, the molecule was called inactive in experiment [6], in experiment [10], in experiment [13], in experiment [16], in [18] and in [19]. The activity change, positive = activation in experiment [20] (at 42.5 µM (top of the series)) is 5.44% (inactive); in experiment [20] (at 92.4 µM (top of the series)), 6.82% (inactive).
